# ± gives the standard deviation of the averaged measurements.
# What was measured:
# [1] = tested on: Escherichia coli Nissle 1917; assay: area under OmniLog respiration curve over 48 h (OmniLog units x h); higher = more growth / nutrient utilisation; extreme values may be limits of the assay; conditions: incubation: 48 h, 37 °C
# [2] = tested on: Escherichia coli Nissle 1917; assay: DuctApe activity index of respiration/growth curve (0 no growth to 9 maximum) (index 0-9); higher = more growth / nutrient utilisation, active = 3 or more; extreme values may be limits of the assay; conditions: incubation: 48 h, 37 °C
# [3] = nutrient role: C-Source, carboxylic acid
# [4] = nutrient role: C-Source, carbohydrate
# [5] = nutrient role: sole sulfur source (pyruvate carbon)
# [6] = nutrient role: sole nitrogen source (pyruvate carbon)
# [7] = nutrient role: sole phosphorus source (pyruvate carbon)
# [8] = nutrient role: C-Source, alcohol
# 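For DuctApe activity index of respiration/growth curve (0 no growth to 9 maximum) in this document: biolog PM4 phosphorus and sulfur plates, tetrazolium violet dye reduction read in the OmniLog every 15 min, kinetic curves scored by DuctApe, each plate run in triplicate.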
compound,measurement,setting,value
O=C(CO)[C@@H](O)[C@H](O)[C@@H](O)C(=O)O [5-Keto-D-Gluconic acid],area under OmniLog respiration curve,[1]; [3],118 ± 140
same,DuctApe activity index,[2]; [3],0 (inactive)
"O=C1O[C@H](CO)[C@@H](O)[C@H]1O [D-Ribono-1,4-Lactone]",area under OmniLog respiration curve,[1]; [3],4.72
same,DuctApe activity index,[2]; [3],0 (inactive)
OC[C@H]1OC(O)[C@@H](O)[C@@H](O)[C@@H]1O (stereo partly drawn) [D-Mannose],area under OmniLog respiration curve,[1]; [4],8430 ± 440
same,DuctApe activity index,[2]; [4],8 (active)
NCCS(=O)(=O)O [Taurine],area under OmniLog respiration curve,[1]; [5],7830 ± 160
same,DuctApe activity index,[2]; [5],8 (active)
CO[C@@H]1O[C@H](CO)[C@@H](O)[C@H](O)[C@H]1O [b-Methyl-D-Glucoside],area under OmniLog respiration curve,[1]; [4],6700 ± 470
same,DuctApe activity index,[2]; [4],7.33 (active)
CC(=O)N[C@H]1[C@H]([C@H](O)[C@H](O)CO)OC(O)(C(=O)O)C[C@@H]1O (some centres undefined) [N-Acetyl-Neuraminic acid],area under OmniLog respiration curve,[1]; [3],6140 ± 840
same,DuctApe activity index,[2]; [3],7 (active)
OC[C@H]1O[C@@H](S)[C@H](O)[C@@H](O)[C@@H]1O [1-Thio-b-D-Glucose],area under OmniLog respiration curve,[1]; [5],1240 ± 430
same,DuctApe activity index,[2]; [5],2.67 (inactive)
OCC1OC(OC2C(CO)OC(O)C(O)C2O)C(O)C(O)C1O [D-Cellobiose],area under OmniLog respiration curve,[1]; [4],963 ± 760
same,DuctApe activity index,[2]; [4],1.33 (inactive)
C[C@@H]1OC(O)[C@H](O)[C@H](O)[C@H]1O (stereo partly drawn) [L-Rhamnose],area under OmniLog respiration curve,[1]; [4],6960 ± 610
same,DuctApe activity index,[2]; [4],7.33 (active)
O=C1O[C@@H]([C@H](O)CO)[C@H](O)[C@H]1O [D-Galactonic acid-g-Lactone],area under OmniLog respiration curve,[1]; [3],8410 ± 840
same,DuctApe activity index,[2]; [3],8.33 (active)
CC1OC(O)C(O)C(O)C1O [L-Fucose],area under OmniLog respiration curve,[1]; [4],7650 ± 700
same,DuctApe activity index,[2]; [4],7.67 (active)
C[C@H](N)C(=O)N[C@@H](Cc1cnc[nH]1)C(=O)O,area under OmniLog respiration curve,[1]; [6],6900 ± 1400
same,DuctApe activity index,[2]; [6],7.67 (active)
CS(=O)(=O)CC[C@H](N)C(=O)O [L-Methionine Sulfone],area under OmniLog respiration curve,[1]; [5],31.6 ± 21
same,DuctApe activity index,[2]; [5],0 (inactive)
OCC1(O)OC[C@@H](O)[C@@H](O)[C@H]1O (stereo partly drawn) [D-Psicose],area under OmniLog respiration curve,[1]; [4],3500 ± 700
same,DuctApe activity index,[2]; [4],4 (active)
O=C(O)C[C@@H](O)C(=O)O [D-Malic acid],area under OmniLog respiration curve,[1]; [3],3920 ± 860
same,DuctApe activity index,[2]; [3],5.33 (active)
O=c1cc[nH]c(=O)[nH]1 [Uracil],area under OmniLog respiration curve,[1]; [6],103 ± 170
same,DuctApe activity index,[2]; [6],0 (inactive)
CCCC(=O)C(=O)O [a-Keto-Valeric acid],area under OmniLog respiration curve,[1]; [3],4.72
same,DuctApe activity index,[2]; [3],0 (inactive)
CCCCCCCCCC(=O)O [Capric acid],area under OmniLog respiration curve,[1]; [3],14.2 ± 6.8
same,DuctApe activity index,[2]; [3],0 (inactive)
O=C(O)[C@@H](O)[C@H](O)[C@H](O)[C@@H](O)C(=O)O [Mucic acid],area under OmniLog respiration curve,[1]; [3],8240 ± 630
same,DuctApe activity index,[2]; [3],8.33 (active)
Oc1nc(O)c2nc(O)[nH]c2n1 [Uric acid],area under OmniLog respiration curve,[1]; [6],986 ± 490
same,DuctApe activity index,[2]; [6],2.33 (inactive)
OC[C@H]1O[C@H](O[C@H]2[C@H](O)[C@@H](O)[C@@H](O[C@H]3[C@H](O)[C@@H](O)C(O)O[C@@H]3CO)O[C@@H]2CO)[C@H](O)[C@@H](O)[C@@H]1O (mixture of isomers) [Maltotriose],area under OmniLog respiration curve,[1]; [4],8540 ± 380
same,DuctApe activity index,[2]; [4],8 (active)
N[C@@H](CCC(=O)N[C@@H](CS)C(=O)NCC(=O)O)C(=O)O [Glutathione],area under OmniLog respiration curve,[1]; [5],1690 ± 30
same,DuctApe activity index,[2]; [5],5 (active)
CC(=O)CC(=O)O [Acetoacetic acid],area under OmniLog respiration curve,[1]; [3],784 ± 630
same,DuctApe activity index,[2]; [3],0 (inactive)
NC(=O)C[C@@H](N)C(=O)O [D-Asparagine],area under OmniLog respiration curve,[1]; [6],1420 ± 780
same,DuctApe activity index,[2]; [6],2.33 (inactive)
NC=O [Formamide],area under OmniLog respiration curve,[1]; [6],38.4 ± 58
same,DuctApe activity index,[2]; [6],0 (inactive)
CO[C@@H]1OC[C@@H](O)[C@H](O)[C@H]1O [b-Methyl-D-Xyloside],area under OmniLog respiration curve,[1]; [4],4.72
same,DuctApe activity index,[2]; [4],0 (inactive)
O=C(O)CO [Glycolic acid],area under OmniLog respiration curve,[1]; [3],7210 ± 370
same,DuctApe activity index,[2]; [3],7.67 (active)
NCCCCCC(=O)O [e-Amino-N-Caproic acid],area under OmniLog respiration curve,[1]; [6],1240 ± 1000
same,DuctApe activity index,[2]; [6],2.33 (inactive)
CCC(C)N (centres undefined) [sec-Butylamine],area under OmniLog respiration curve,"[1]; nutrient role: C-Source, amine",5.72 ± 1.7
same,DuctApe activity index,"[2]; nutrient role: C-Source, amine",0 (inactive)
Cc1cn([C@H]2C[C@H](OP(=O)(O)O)[C@@H](CO)O2)c(=O)[nH]c1=O [Thymidine 3`-Monophosphate],area under OmniLog respiration curve,[1]; [7],8940 ± 450
same,DuctApe activity index,[2]; [7],8.67 (active)
NCCOP(=O)(O)O [O-Phosphoryl-Ethanolamine],area under OmniLog respiration curve,[1]; [7],8740 ± 290
same,DuctApe activity index,[2]; [7],8.67 (active)
O=C(O)Cc1cccc(O)c1 [m-Hydroxyphenyl Acetic acid],area under OmniLog respiration curve,[1]; [3],114 ± 120
same,DuctApe activity index,[2]; [3],0.667 (inactive)
N[C@@H](Cc1ccc(O)cc1)C(=O)O [L-Tyrosine],area under OmniLog respiration curve,[1]; [6],1110 ± 450
same,DuctApe activity index,[2]; [6],2.33 (inactive)
OC[C@H]1O[C@@H](O[C@@H]2[C@@H](CO)OC(O)(CO)[C@H]2O)[C@H](O)[C@@H](O)[C@H]1O (mixture of isomers) [Lactulose],area under OmniLog respiration curve,[1]; [4],8170 ± 840
same,DuctApe activity index,[2]; [4],8 (active)
O=C(O)/C=C/C(=O)O [Fumaric acid],area under OmniLog respiration curve,[1]; [3],8610 ± 570
same,DuctApe activity index,[2]; [3],8.33 (active)
N[C@@H](CS(=O)(=O)O)C(=O)O [L-Cysteic acid],area under OmniLog respiration curve,[1]; [5],5920 ± 240
same,DuctApe activity index,[2]; [5],7 (active)
N[C@H]1C(O)O[C@H](CO)[C@H](O)[C@@H]1O (stereo partly drawn) [D-Galactosamine],area under OmniLog respiration curve,[1]; [6],11.2 ± 11
same,DuctApe activity index,[2]; [6],0 (inactive)
CC(C)[C@@H](N)C(=O)O [D-Valine],area under OmniLog respiration curve,[1]; [6],469 ± 470
same,DuctApe activity index,[2]; [6],0.667 (inactive)
C[C@H](N)C(=O)N[C@@H](CC(=O)O)C(=O)O,area under OmniLog respiration curve,[1]; [6],9150 ± 1000
same,DuctApe activity index,[2]; [6],8.67 (active)
NC(CCSCC(N)C(=O)O)C(=O)O (centres undefined) [Cystathionine],area under OmniLog respiration curve,[1]; [5],4100 ± 130
same,DuctApe activity index,[2]; [5],6 (active)
COC(=O)CCC(=O)O [Mono-Methylsuccinate],area under OmniLog respiration curve,[1]; [3],1170 ± 950
same,DuctApe activity index,[2]; [3],1.33 (inactive)
"CC(O)C(C)O (centres undefined) [2,3-Butanediol]",area under OmniLog respiration curve,[1]; [8],20.2 ± 16
same,DuctApe activity index,[2]; [8],0 (inactive)
